For some assays here: Results with a measured potency or affinity are listed apart.

Holding throughout (design): scale not given: direction of the effect not stated beside the values
Test [1] has as its target Protein translocase subunit SecA (Escherichia coli (strain K12)) (UniProt P10408). In words: Assay to Identify E. coli SecA ATPase Inhibitors. The class given is functional. Particulars: 30 µM.
For test [2], the target named is T1, Ubiquitin-activating enzyme e1, putative (Leishmania donovani (strain BPK282A1)) (UniProt E9BSI1).
T1 sequence (whole entry): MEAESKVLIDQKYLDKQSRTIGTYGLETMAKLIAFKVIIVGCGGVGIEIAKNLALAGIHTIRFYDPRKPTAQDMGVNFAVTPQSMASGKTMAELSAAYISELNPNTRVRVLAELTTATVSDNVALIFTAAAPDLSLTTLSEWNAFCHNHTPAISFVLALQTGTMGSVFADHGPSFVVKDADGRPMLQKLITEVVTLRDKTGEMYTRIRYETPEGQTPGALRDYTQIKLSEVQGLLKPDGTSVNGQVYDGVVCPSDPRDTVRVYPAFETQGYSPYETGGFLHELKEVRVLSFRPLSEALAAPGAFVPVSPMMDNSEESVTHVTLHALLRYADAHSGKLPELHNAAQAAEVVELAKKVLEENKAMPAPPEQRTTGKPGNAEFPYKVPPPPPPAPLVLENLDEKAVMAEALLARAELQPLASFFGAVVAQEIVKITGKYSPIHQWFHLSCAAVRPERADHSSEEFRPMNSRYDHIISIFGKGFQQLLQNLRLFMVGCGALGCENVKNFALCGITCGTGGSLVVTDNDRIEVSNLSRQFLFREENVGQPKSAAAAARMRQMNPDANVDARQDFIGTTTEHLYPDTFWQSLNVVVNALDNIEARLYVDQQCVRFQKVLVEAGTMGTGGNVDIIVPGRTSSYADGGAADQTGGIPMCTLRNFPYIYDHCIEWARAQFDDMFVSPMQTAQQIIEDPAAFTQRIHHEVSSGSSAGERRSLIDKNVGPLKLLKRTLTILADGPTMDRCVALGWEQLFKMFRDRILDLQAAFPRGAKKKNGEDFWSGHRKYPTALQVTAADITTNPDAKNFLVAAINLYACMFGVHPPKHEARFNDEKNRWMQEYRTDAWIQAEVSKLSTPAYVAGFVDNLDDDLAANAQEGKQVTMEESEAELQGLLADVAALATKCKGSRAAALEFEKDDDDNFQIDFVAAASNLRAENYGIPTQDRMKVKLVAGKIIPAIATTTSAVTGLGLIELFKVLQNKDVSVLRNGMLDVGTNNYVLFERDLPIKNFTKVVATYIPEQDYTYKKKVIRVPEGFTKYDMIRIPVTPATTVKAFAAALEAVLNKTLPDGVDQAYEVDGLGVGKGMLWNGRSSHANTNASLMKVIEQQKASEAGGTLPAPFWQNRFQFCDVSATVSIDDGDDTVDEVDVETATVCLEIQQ
In words: Leishmania donovani Ubiquitin Activating Enzyme (LdE1). The class given is functional. The conditions noted are these: 30 µM.

Test [3] addresses AMP-activated protein kinase, AMPK (Homo sapiens) (UniProt P54646+O43741+P54619+Q9UGJ0+Q9Y478+Q13131+Q9UGI9). In words: AMP-dependent Kinase enzyme assay. An in vitro enzyme assay that detects ADP turnover that is directly proportional to AMPK activity. This uses naive AMPK that is activated during the assay with MK-8722. The conditions noted are these: 30 µM. The class given is functional.

For test [4], the target named is Sialic acid-binding Ig-like lectin 9 (Homo sapiens) (UniProt Q9Y336). In words: Hs-Siglec9 ALPHAscreen SOP 20170721. Particulars: 10 µM. A general note: Alpha assays give light when donor and acceptor beads are brought close together.
In a further test the test system is Trypanosoma cruzi. In words: Trypanosoma cruzi phosphomannomutase and mannose-1-phosphate guanylyltransferase assay. The class given is functional. The conditions noted are these: 10 µM.
In test [5] the target is T2, Arginase-2, mitochondrial (Homo sapiens) (UniProt P78540).
T2 sequence (whole entry): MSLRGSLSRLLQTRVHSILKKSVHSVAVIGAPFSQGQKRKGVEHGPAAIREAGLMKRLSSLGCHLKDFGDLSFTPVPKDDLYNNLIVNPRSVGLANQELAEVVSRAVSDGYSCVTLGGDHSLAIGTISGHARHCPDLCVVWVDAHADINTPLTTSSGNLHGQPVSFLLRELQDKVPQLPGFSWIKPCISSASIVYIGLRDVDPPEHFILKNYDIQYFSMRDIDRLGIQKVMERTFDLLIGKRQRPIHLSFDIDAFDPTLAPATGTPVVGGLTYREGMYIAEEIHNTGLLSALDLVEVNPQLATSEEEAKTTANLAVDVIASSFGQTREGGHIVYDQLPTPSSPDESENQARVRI
In words: in vitro enzyme assay to detect the production of urea directly proportional to the activity of Arginase II. Also: in the data most compounds retested in dose-response had high values. The class given is functional. The conditions noted are these: 33.3 µM.

Test [6] addresses T3, Proteasome subunit beta (Trypanosoma cruzi) (UniProt O96673).
T3 sequence (whole entry): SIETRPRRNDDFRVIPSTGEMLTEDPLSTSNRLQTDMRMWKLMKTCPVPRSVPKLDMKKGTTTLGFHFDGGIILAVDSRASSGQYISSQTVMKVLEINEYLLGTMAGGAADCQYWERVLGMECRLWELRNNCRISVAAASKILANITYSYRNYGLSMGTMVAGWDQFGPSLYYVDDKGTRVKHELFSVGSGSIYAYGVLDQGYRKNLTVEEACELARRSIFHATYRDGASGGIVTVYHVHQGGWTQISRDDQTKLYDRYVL
In words: Trypanosoma cruzi proteasome chymotrypsin-like activity (TcProtChymo) assay. Also: in the data most compounds retested in dose-response had high values. The class given is functional. Particulars: 9.37 µM.

Another test is filed under the species Homo sapiens. In words: To identify inhibition of the IFN signalling (Jak-Stat) pathway via expression of an eGFP reporter gene under the control of an IFN-stimulated response element (ISRE) containing MxA promoter. The class given is functional. Particulars: 30 µM. A general note: A reporter such as luciferase makes a cellular process visible.
The target in test [7] is T4, Tyrosyl-tRNA synthetase, putative (Trypanosoma cruzi (strain CL Brener)) (UniProt Q4DSP6).
T4 sequence (whole entry): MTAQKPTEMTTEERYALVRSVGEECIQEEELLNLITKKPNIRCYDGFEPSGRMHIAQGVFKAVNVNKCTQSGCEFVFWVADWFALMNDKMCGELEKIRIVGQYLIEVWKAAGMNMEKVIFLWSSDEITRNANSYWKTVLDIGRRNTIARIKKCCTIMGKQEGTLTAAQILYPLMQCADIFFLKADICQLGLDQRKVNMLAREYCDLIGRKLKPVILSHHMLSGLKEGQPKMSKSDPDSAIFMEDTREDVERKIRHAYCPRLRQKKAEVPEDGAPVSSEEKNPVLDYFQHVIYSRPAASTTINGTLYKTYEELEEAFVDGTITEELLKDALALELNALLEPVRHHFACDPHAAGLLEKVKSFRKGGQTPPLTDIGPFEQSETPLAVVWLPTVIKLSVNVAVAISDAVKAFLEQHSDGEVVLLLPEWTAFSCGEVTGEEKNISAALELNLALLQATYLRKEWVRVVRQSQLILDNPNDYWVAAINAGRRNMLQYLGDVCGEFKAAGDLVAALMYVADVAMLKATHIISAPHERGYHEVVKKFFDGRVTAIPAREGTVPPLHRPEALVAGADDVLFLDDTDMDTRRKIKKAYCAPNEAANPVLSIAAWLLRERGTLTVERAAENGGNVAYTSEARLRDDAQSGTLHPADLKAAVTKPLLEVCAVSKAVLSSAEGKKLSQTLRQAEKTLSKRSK
In words: Trypanosoma cruzi tyrosyl tRNA synthetase (TcYRS) _High Tyrosine SOP. Also: in the data most compounds retested in dose-response had high values. The class given is functional. The conditions noted are these: 30 µM.

In test [8] the target is T4, Tyrosyl-tRNA synthetase, putative (Trypanosoma cruzi (strain CL Brener)). In words: Trypanosoma cruzi tyrosyl tRNA synthetase (TcYRS) SOP. The class given is functional. The conditions noted are these: 30 µM.
Test [9] addresses Chromo domain-containing protein 1 (Saccharomyces cerevisiae (strain ATCC 204508 / S288c) (Baker's yeast)) (UniProt P32657). In words: ScCHD-1 Enzyme Inhibition Assay. Also: in the data most compounds retested in dose-response had high values. The class given is functional. Particulars: 30 µM.

Sialic acid-binding Ig-like lectin 9 (Homo sapiens), sequence (Q9Y336 whole entry): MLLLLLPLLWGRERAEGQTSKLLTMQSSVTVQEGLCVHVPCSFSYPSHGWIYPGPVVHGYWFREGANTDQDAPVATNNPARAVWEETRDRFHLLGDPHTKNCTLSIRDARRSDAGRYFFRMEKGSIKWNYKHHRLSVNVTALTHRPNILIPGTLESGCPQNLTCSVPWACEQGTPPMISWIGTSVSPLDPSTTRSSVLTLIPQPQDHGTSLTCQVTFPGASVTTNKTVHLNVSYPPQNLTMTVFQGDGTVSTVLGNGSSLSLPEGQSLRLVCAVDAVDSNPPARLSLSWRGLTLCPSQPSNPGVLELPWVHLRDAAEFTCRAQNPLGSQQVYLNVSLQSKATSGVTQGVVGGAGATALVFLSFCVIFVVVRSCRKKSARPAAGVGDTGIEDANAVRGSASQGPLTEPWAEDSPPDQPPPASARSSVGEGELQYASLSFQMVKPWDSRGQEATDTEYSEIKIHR
Chromo domain-containing protein 1 (Saccharomyces cerevisiae (strain ATCC 204508 / S288c) (Baker's yeast)), sequence (P32657 whole entry, the tested form may be a part): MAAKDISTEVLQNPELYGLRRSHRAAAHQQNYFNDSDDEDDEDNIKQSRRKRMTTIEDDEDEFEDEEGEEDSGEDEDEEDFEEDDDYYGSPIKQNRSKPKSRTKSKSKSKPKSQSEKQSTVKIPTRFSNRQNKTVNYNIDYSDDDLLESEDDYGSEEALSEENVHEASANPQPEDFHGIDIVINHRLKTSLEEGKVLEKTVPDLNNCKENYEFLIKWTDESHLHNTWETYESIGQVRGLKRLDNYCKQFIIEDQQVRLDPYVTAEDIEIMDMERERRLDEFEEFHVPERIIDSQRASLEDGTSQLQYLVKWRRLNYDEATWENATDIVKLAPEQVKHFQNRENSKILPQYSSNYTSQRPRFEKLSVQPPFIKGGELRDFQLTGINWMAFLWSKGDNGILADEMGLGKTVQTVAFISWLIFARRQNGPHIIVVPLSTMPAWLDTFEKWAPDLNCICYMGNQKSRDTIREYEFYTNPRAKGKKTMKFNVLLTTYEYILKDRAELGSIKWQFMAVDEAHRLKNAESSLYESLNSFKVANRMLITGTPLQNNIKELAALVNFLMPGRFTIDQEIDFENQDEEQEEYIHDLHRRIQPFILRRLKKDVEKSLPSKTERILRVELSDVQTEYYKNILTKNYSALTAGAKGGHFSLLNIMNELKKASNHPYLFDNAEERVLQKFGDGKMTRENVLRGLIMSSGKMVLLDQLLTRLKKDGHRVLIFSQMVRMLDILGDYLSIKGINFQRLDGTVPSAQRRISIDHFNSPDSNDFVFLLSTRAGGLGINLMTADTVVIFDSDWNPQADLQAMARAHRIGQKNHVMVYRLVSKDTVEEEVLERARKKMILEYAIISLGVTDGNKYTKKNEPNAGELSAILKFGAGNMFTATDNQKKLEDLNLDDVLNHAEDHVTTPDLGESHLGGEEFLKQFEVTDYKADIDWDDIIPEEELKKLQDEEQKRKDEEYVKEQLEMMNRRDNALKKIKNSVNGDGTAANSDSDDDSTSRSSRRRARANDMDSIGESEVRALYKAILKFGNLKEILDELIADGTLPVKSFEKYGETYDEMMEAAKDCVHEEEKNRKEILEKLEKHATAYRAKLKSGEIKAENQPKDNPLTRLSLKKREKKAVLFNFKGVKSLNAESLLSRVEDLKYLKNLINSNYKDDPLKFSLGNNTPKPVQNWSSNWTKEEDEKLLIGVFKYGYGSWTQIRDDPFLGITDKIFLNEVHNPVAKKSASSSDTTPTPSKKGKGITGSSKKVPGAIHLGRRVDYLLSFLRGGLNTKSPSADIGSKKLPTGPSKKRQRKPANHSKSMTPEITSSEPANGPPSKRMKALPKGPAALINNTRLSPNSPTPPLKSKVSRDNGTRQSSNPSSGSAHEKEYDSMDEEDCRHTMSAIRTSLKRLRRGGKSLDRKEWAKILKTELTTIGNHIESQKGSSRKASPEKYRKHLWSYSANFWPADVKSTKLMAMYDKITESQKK
Protein translocase subunit SecA (Escherichia coli (strain K12)), sequence (P10408 whole entry): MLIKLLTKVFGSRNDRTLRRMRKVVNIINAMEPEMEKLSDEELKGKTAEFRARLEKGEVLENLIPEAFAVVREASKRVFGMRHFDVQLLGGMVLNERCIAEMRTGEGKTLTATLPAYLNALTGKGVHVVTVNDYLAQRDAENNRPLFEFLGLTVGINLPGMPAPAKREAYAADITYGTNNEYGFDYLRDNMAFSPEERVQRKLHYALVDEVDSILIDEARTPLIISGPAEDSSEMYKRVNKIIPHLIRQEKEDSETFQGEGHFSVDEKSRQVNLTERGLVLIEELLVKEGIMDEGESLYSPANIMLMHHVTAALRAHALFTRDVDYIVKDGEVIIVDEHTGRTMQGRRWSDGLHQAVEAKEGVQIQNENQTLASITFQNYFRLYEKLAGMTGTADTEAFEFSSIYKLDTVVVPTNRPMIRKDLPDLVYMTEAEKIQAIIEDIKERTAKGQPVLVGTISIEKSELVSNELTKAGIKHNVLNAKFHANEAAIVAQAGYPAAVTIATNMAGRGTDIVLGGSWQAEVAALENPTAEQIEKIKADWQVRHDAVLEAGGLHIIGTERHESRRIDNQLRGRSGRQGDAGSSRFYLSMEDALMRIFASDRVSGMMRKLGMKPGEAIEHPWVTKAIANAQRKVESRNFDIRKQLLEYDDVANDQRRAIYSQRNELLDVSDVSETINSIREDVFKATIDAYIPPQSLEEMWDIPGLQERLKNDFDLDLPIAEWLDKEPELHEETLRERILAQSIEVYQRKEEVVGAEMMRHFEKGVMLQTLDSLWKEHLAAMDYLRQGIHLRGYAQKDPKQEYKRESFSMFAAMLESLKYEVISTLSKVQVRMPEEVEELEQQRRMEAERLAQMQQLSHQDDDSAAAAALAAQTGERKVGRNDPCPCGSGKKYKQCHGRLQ

With `CCn1cc(CN2CCCN(C(=O)c3ccn(C)c(=O)c3)CC2)cn1`, the Percent Effect in test [1] was -0.55%; in test [2], 20.8%; in [3], -9.71%; in test [4], -17.4%; in the test with Trypanosoma cruzi, 4.02%; in test [5], -0.632%. The Percent Effect in test [6] was 10.9%; in the test filed under Homo sapiens it was 11.6%; in test [7], 10.5%; in [8], 23.5%; in [9], -18.6%.

For the compound `CCc1nc(CN2CCCC(N(C)Cc3cnc(C)s3)C2)no1` (configuration not stated), the Percent Effect in test [1] was -0.97%; in test [2] it was -5.48%; in [3], -1.7%; in [4] it was 3.08%; with Trypanosoma cruzi, 0.979%; in [5], 0.455%. The Percent Effect is 18.8% in test [6]; -15.8% in the test listed under Homo sapiens; 2.15% in test [7]; 0% in test [8]; -0.829% in [9].

Consider `CCc1nccn1C1CCCN(C(=O)CCc2nccs2)C1` (configuration not stated), for which the Percent Effect in test [1] was -2%; in test [2], -5.41%; in [3], -10.8%; in test [4], 5.59%; in the test with Trypanosoma cruzi it was -0.66%; in test [5], -6.81%. The Percent Effect in [6] was 5.77%; in the test filed under Homo sapiens, 1.54%; in test [7] it was 1.48%; in test [8], 1.24%; in [9] it was -1.72%.

As for `CN(Cc1nc(N)c2ccccc2n1)CC1CCCN1c1cccnn1` (configuration not stated), the Percent Effect in test [1] was -6.24%; in test [2], 5.2%; in test [3] it was 2.23%; in [4] it was -2.05%; with Trypanosoma cruzi, 11.8%; in test [5], -2.32%. The Percent Effect was 13.2% in test [6]; -8.77% in the test listed under Homo sapiens; 6.67% in [7]; 18.8% in test [8]; -22.9% in test [9].

Turning to `CC(=O)Nc1ccc(CNC2CC(=O)N(Cc3cccc(F)c3)C2)cc1` (configuration not stated), the Percent Effect in test [1] is -2.91%; in test [2], 0%; in test [3], -1.25%; in test [4], 1.06%; with Trypanosoma cruzi, -2.7%; in [5] it was -3.33%. In addition, the Percent Effect in [6] was 1.55%; in the test listed under Homo sapiens, -18.6%; in test [7] it was 2.65%; in test [8], 7.32%; in test [9], -0.408%.

Consider `O=C(COc1cccc(Br)c1)N1CCOCC1c1ncon1` (configuration not stated), for which the Percent Effect was -1.32% in test [1]; -2.7% in test [2]; -2.58% in test [3]; -3.06% in [4]; 6.13% with Trypanosoma cruzi; 1.6% in [5]. Further, the Percent Effect in test [6] is 1.44%; in the test listed under Homo sapiens, -26.1%; in test [7], 1.48%; in [8], -1.24%; in test [9] it was -4.52%.

For the compound `Cc1cc(-c2cnn(CCNC(=O)C3CCCO3)c2C2CC2)on1` (configuration not stated), the Percent Effect in [1] is -5.64%; in test [2], 4.05%; in test [3], 12%; in test [4], 8.12%; in the test with Trypanosoma cruzi it was 5.34%; in [5], 0.232%. In addition, the Percent Effect in [6] came out at 3.59%; in the test filed under Homo sapiens, 0.87%; in test [7], 2.15%; in test [8], 11.7%; in [9], 0.889%.

The values are drawn from ChEMBL document CHEMBL3988442, “University of Dundee, Small-Polar-MMV Screening Library” (2021).
